From PubChem BioAssay (NCATS)
Results filed as inconclusive are left out. Calls of active or inactive are those of the source. Calls follow the shape of the full dose curve. Bridge positions count the residues as written; N and C are the ends. Square brackets hold non-standard residues; d marks the D form. Peptide text beside a SMILES is read from it. * marks the point of attachment. Octanoyl(6-Me) = CCC(C)CCCCC(=O)*; Dab = NCC[CH](N)C(=O)O

How the values were obtained:
[1] = Primary qHTS for inhibitors of SARS-S pseudo-typed particle cell entry (AID 1479145); conditions: outcome: dose series up to 57.1 µM unless noted; also: nearly all actives have a fitted effect of over 45% in size; as to activity change, negative = inhibition: % is scaled to controls: 0 for no effect and ±100 for the full control effect
[2] = Primary qHTS for Huh7 cytotoxicity: counterscreen for inhibitors of MERS-S pseudotyped particle cell entry (AID 1479147); conditions: outcome: dose series up to 57.1 µM unless noted
[3] = Primary qHTS for inhibitors of MERS-S pseudo-typed particle cell entry (AID 1479149); conditions: outcome: dose series up to 57.1 µM unless noted; also: nearly all actives have a fitted effect of over 60% in size; as to activity change, negative = inhibition: % is scaled to controls: 0 for no effect and ±100 for the full control effect
[4] = Primary qHTS for Vero E6 cytotoxicity: counterscreen for inhibitors of SARS-S pseudo-typed particle cell entry (AID 1479150); conditions: outcome: dose series up to 57.1 µM unless noted; as to activity change, negative = cytotoxicity: % is scaled to controls: 0 for no effect and ±100 for the full control effect
[5] = Cytotoxicity counterscreen for inhibitors of SARS-CoV-2 cell entry (AID 1645845); conditions: outcome: dose series up to 57.1 µM unless noted; also: nearly all actives have a fitted effect of over 50% in size; as to activity change, negative = cytotoxicity: % is scaled to controls: 0 for no effect and ±100 for the full control effect
Summary of the method: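 ATP-content luminescence (ATPLite 1step, 15 min RT) read after 48 h compound exposure of Expi293F cells stably expressing human ACE2; normalized to cells-only wells and media-only wells.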

[6] = Primary qHTS to identify inhibitors of SARS-CoV-2 cell entry (AID 1645846); conditions: SARS-CoV-2 pseudovirus cell entry assay, luminescence; activity change, negative = inhibition: at 57.1 µM (top of the series) unless noted; also: nearly all actives have a fitted effect of over 45% in size
Summary of the method: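 Inhibition of spike-mediated entry was scored in human ACE2-transfected Expi293F cells. Particles were MLV-pseudotyped with Wuhan-Hu-1 S carrying a 19-aa C-terminal deletion; signal was luciferase after two days, scaled between spike PP and fusion-protein-free PP.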

CO[C@H]1C[C@@H]2CC[C@@H](C)[C@@](O)(O2)C(=O)C(=O)N2CCCC[C@H]2C(=O)O[C@H]([C@H](C)C[C@@H]2CC[C@@H](OCCO)[C@H](OC)C2)CC(=O)[C@H](C)/C=C(/C)[C@@H](O)[C@@H](OC)C(=O)[C@H](C)C[C@H](C)\C=C/C=C\C=C/1C
inactive: Potency [1] | Potency [2] | Potency [3] | Potency [4] | Potency [5]
-11.8% [at 27.1 µM]: activity change, negative = inhibition [6]

CCC(=O)NC[C@@H]1C[C@H]1c1cccc2c1CCO2
-21.9%: activity change, negative = inhibition [6]
inactive: Potency [1] | Potency [2] | Potency [3] | Potency [4] | Potency [5]

CSCC[C@H](N)C(=O)O
inactive: Potency [1] | Potency [2] | Potency [3] | Potency [4] | Potency [5] | Potency [6]

C[N+](C)(CCCCCC[N+](C)(C)C1c2ccccc2-c2ccccc21)C1c2ccccc2-c2ccccc21
-0.342%: activity change, negative = inhibition [6]
inactive: Potency [1] | Potency [2] | Potency [3] | Potency [4] | Potency [5]

CCC(CC)[C@H](NC(C)=O)[C@@H]1[C@H](O)[C@@H](C(=O)O)C[C@H]1N=C(N)N
-12.4% [at 0.702 µM]: activity change, negative = inhibition [6]
inactive: outcome [1] inactive [at 0.573 µM] | outcome [2] inactive [at 0.573 µM] | outcome [3] inactive [at 0.573 µM] | outcome [4] inactive [at 0.573 µM] | outcome [5] inactive [at 0.702 µM]

CO[C@H]1C[C@@H](O[C@@H]2/C(C)=C/C[C@@H]3C[C@@H](C[C@]4(CC[C@H](C)[C@@H](C5CCCCC5)O4)O3)OC(=O)[C@@H]3C=C(C)/C(=N/O)[C@H]4OC/C(=C\C=C\[C@@H]2C)[C@]43O)O[C@@H](C)[C@H]1O
inactive: Potency [1] | Potency [2] | Potency [3] | Potency [4] | Potency [5] | Potency [6]

NC[C@@H]1O[C@H](O[C@H]2[C@@H](O)[C@H](O[C@@H]3[C@@H](O)[C@H](N)C[C@H](N)[C@H]3O[C@H]3O[C@H](CO)[C@@H](O)[C@H](O)[C@H]3N)O[C@@H]2CO)[C@H](N)[C@@H](O)[C@@H]1O
inactive: activity change, negative = inhibition [1] -8.64% [at 0.573 µM] | outcome [2] inactive [at 0.573 µM] | outcome [3] inactive [at 0.573 µM] | activity change, negative = cytotoxicity [4] -20.5% [at 0.573 µM] | activity change, negative = cytotoxicity [5] -2.38% [at 0.702 µM] | outcome [6] inactive [at 0.702 µM]

CNCC(O)c1ccc(OC(=O)C(C)(C)C)c(OC(=O)C(C)(C)C)c1 (stereo unspecified)
-25.4%: activity change, negative = inhibition [6]
inactive: Potency [1] | Potency [2] | Potency [3] | Potency [4] | Potency [5]

NC[C@@H]1O[C@H](O[C@H]2[C@H](O)[C@H](O[C@H]3[C@@H](O)[C@H](N)C[C@H](N)[C@H]3O[C@H]3O[C@H](CN)[C@H](O)[C@H](O)[C@H]3N)O[C@@H]2CO)[C@@H](N)[C@@H](O)[C@@H]1O
inactive: activity change, negative = inhibition [1] -20.9% [at 5.34 µM] | outcome [2] inactive [at 5.34 µM] | activity change, negative = inhibition [3] 3.6% [at 5.34 µM] | activity change, negative = cytotoxicity [4] -3.76% [at 5.34 µM] | activity change, negative = cytotoxicity [5] 2.87% [at 5.25 µM]
-25.4% [at 5.25 µM]: activity change, negative = inhibition [6]

COc1cccc(N2CCN(C3=Nc4c(F)cccc4[C@H](CC(=O)O)N3c3cc(C(F)(F)F)ccc3OC)CC2)c1
inactive: Potency [1] | Potency [2] | Potency [3] | Potency [4] | Potency [5] | Potency [6]

CCC(C)CCCCC(=O)NC(CCN)C(=O)NC(C(=O)NC(CCN)C(=O)NC1CCNC(=O)C(C(C)O)NC(=O)C(CCN)NC(=O)C(CCN)NC(=O)C(CC(C)C)NC(=O)C(Cc2ccccc2)NC(=O)C(CCN)NC1=O)C(C)O (stereo unspecified) ({Octanoyl(6-Me)}-[Dab]T[Dab][Dab][Dab]FL[Dab][Dab]T; lactam 4-C; configuration not given here)
inactive: Potency [1] | Potency [2] | Potency [3] | Potency [4] | Potency [5]
-13.5% [at 27.1 µM]: activity change, negative = inhibition [6]

CNC(=O)OCc1cccc(COC(=O)NC)n1
inactive: Potency [1] | Potency [2] | Potency [3] | Potency [4] | Potency [5] | Potency [6]

C/C=C(/C)C(=O)O[C@H]1C(C)=CC23C(=O)C(C=C(CO)[C@@H](O)[C@]12O)[C@H]1[C@@H](C[C@H]3C)C1(C)C (stereo partly specified)
inactive: Potency [1] | Potency [2] | Potency [3] | Potency [4] | Potency [5] | Potency [6]

CC(=O)OCC(=O)[C@@]1(O)[C@H](C)C[C@H]2[C@@H]3C[C@H](F)C4=CC(=O)C=C[C@]4(C)[C@@]3(F)[C@@H](O)C[C@@]21C
inactive: Potency [1] | Potency [2] | Potency [3] | Potency [4] | Potency [5] | Potency [6]

CCN1CCN(C(=O)N[C@@H](C(=O)N[C@]2(OC)C(=O)N3C(C(=O)O)=C(CSc4nnnn4C)CS[C@@H]32)[C@H](C)O)C(=O)C1=O
-16.3%: activity change, negative = inhibition [6]
inactive: Potency [1] | Potency [2] | Potency [3] | Potency [4] | Potency [5]

C=C(C)C1CC=C(C)CC1 (stereo unspecified)
-21.4% [at 114 µM]: activity change, negative = inhibition [6]
inactive: Potency [1] | Potency [2] | Potency [3] | Potency [4] | Potency [5]

CCC(Oc1ccccc1)C(=O)N[C@@H]1C(=O)N2[C@@H]1SC(C)(C)[C@@H]2C(=O)O (stereo partly specified)
-26.6% [at 114 µM]: activity change, negative = inhibition [6]
inactive: Potency [1] | Potency [2] | Potency [3] | Potency [4] | Potency [5]

Cc1ncc(C[n+]2csc(CCOP(=O)(O)OP(=O)(O)O)c2C)c(N)n1
inactive: outcome [1] inactive [at 0.573 µM] | outcome [2] inactive [at 0.573 µM] | outcome [3] inactive [at 0.573 µM] | activity change, negative = cytotoxicity [4] -14.9% [at 0.573 µM] | activity change, negative = cytotoxicity [5] 3.84% [at 0.702 µM]
-1.65% [at 0.702 µM]: activity change, negative = inhibition [6]

C[C@]12CCC3=C4CCC(=O)C=C4CC[C@H]3[C@@H]1CC[C@@]2(O)CC#N
inactive: Potency [1] | Potency [2] | Potency [3] | Potency [4] | Potency [5]
-3.65%: activity change, negative = inhibition [6]

COc1ccc(C[C@H](C)NC[C@@H](O)c2ccc(O)c(NC=O)c2)cc1
inactive: Potency [1] | Potency [2] | Potency [3] | Potency [4] | Potency [5]
-27.6%: activity change, negative = inhibition [6]

CC(=O)NC(C=O)C(O)C(O)[C@H](O)CO (stereo partly specified)
inactive: Potency [1] | Potency [2] | Potency [3] | Potency [4] | Potency [5]
-0.156%: activity change, negative = inhibition [6]
